In PubChem BioAssay (NCI) one finds growth inhibition data, which are given here for 22 compounds.

The panel holds about 79,000 compounds, 15% with a hit somewhere; the sample as a whole holds those more often. Calls of active or inactive are those of the source. No stated cut-off is given here; in the data, active means growth inhibition above about 70%; inactive means the rest.

A short description of this assay: NCI Yeast Anticancer Drug Screen. Data for the rad52 strain (AID 147).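 Further: 0% = growth of vehicle-treated control cultures.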 Conditions: S. cerevisiae rad52 mutant growth inhibition; at 1.2 µM; stronger effect = higher value. The essentials: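 DNA repair-defective yeast; compound exposure; growth scored against vehicle controls.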
For `NC1CCCCC1N.Nc1c(N=Nc2ccc(-c3ccc(N=Nc4cc(S(=O)(=O)[O-])c5ccccc5c4N)cc3)cc2)cc(S(=O)(=O)[O-])c2ccccc12.[OH3+].[OH3+].[Pt+4]`, the growth inhibition is 0% (inactive).

In the case of `COC(=O)CCC(NC(=S)N/N=C(\C)c1ccccn1)C(=O)OC` (configuration not stated), the growth inhibition was -21% (inactive). The same measure for `NC(=O)C(=O)NNc1ccccc1`: 4% (inactive); for `COc1cc(C2SCC(=O)N2c2ccc(-c3ccc(-n4c(-c5ccccc5)nc5ccccc5c4=O)cc3)cc2)ccc1O` (configuration not stated): -2% (inactive). As for `COc1ccc(/C=C/c2sc3ccccc3[n+]2CCCCI)cc1OC`, the growth inhibition was -8% (inactive).

Regarding `Cc1c(C(C)C)cc(OCCO)cc1C(C)C`, the growth inhibition is -3% (inactive).

With `Cc1cc(NCCCCCCCCNc2cc(C)nc3cc(N)ccc23)c2ccc(N)cc2n1`, the growth inhibition was -41% (inactive). The same measure for `C=C(Cl)COC(=O)Nc1cccc(Cl)c1`: 3% (inactive); for `CC(=O)OC1CC2C(C)(C)C(=O)C=C[C@]2(C)C2CCC3(C)C(=CCC3[C@H](CO)C[C@H](O)C(=O)C(C)(C)O)[C@]12C` (some centres not stated): -7% (inactive); for `COc1ccc(/C=C/C(=O)c2ccccc2)cc1OC`: -42% (inactive). Take `COc1c(O)c(C=O)c(Br)c(C=O)c1O`: the growth inhibition was 2% (inactive). Take `O=[N+]([O-])c1cc(Cl)cnc1Br`: the growth inhibition was 23% (inactive).

Consider `Cc1ccc2c(c1)C1(SC(C)C(=O)N1c1ccc(Cl)cc1)C(=O)N2` (configuration not stated), for which the growth inhibition was 0% (inactive). To `COc1cc(CSc2ccc(O)cc2)cc(O)c1O` belongs 2% (inactive); to `Cc1ccc2c3ccc4c(c3n(C)c2c1)C(=O)C=CC4=O`, -55% (inactive).

As to `O=C(Nc1ccc(Cl)cc1)Nc1nnc2nc(C(C(=O)c3cccc([N+](=O)[O-])c3Cl)c3nc4nnc(NC(=O)Nc5ccc(Cl)cc5)n4[nH]c3=O)c(=O)[nH]n12`, the growth inhibition is 2% (inactive).

For the compound `O=C(O)C1CC(c2ccccc2)=NN1c1ccccc1` (configuration not stated), the growth inhibition was -28% (inactive). The same measure for `CCCCc1ccc(-n2c(C)c(COC(=O)NC)c(COC(=O)NC)c2C)cc1`: -40% (inactive). To `CCC(=O)c1cc(C(=O)C(=S)SC)cc(C(=O)C(=S)SC)c1` belongs 1% (inactive); to `CCn1c(O)c(C=Nc2ccccc2)s/c1=N/Nc1nc(-c2ccccc2)cs1`, 12% (inactive). The same measure for `Cc1ccccc1N=C(NO)c1ccccc1`: 10% (inactive). On to `Cc1nc2ccccc2nc1NNc1ccccc1`, for which the growth inhibition was -5% (inactive).
